ATXN2 expr inh – ATXN2 expression inhibition. HEK-293 ATXN2-luciferase reporter, luminescence, 24 h. Potency, µM (top dose mostly 57 µM), most hits filed as inhibitors. actives 0.72% (n = 360,000). AID 1745845; note: nearly all actives have a fitted effect of over 55% in size
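ATXN2-luciferase reporter cells (luciferase flanked by upstream and downstream ATXN2 gene portions) were treated 24 h at 37 °C with compounds at up to 57 uM. SteadyGlo luminescence gave expression; GF-AFC fluorescence gave viability.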
HT1080 IDH1KD tx – toxicity to HT-1080 IDH1 knockdown cells (counter line); HT-1080 IDH1 knockdown viability, ATP luminescence, 48 h; Potency, µM (titrated, usually from 46.1 µM), actives largely listed as cytotoxic; actives 2% (n = 360,000)
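After a 2 h attachment period, IDH1KD HT-1080 cells took pin-transferred compound for 48 h at 37 °C; ATP-based luminescence after 10 min room-temperature reagent incubation reported viability.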
HT1080-NT tox – kills 2HG-producing HT-1080-NT fibrosarcoma cells; Potency, µM (series often up to 46.1 µM), usual class: cytotoxic; HT-1080-NT fibrosarcoma viability, CellTiter-Glo ATP luminescence, 48 h; AID 686970; actives 1.6% (n = 360,000);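 note: NT is the 2HG producing partner of a matched IDH1 knockdown line; nearly all actives have a fitted effect of over 55% in size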
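HT-1080-NT; 750 cells/well; 5% FBS RPMI; 48 h compound, 37 degrees C; CellTiter-Glo luminescence; curve fitting and curve-class assignment.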
TGFb inhibitor – blocks TGF-b signaling. Potency, µM (titrated, usually from 46.1 µM), usual class: inhibitors. HepG2 CAGA-GFP TGF-b/SMAD3 reporter, GFP fluorescence, 18 h; TGF-beta stimulated, 500 pg/mL final. actives 1.2% (n = 410,000); note: nearly all actives have a fitted effect of over 65% in size
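Cell-based qHTS in HEPG2 carrying a CAGA-GFP Smad reporter; compounds added before 500 pg/mL final TGF-beta, 18 h incubation at 37 degrees C, GFP fluorescence quantified per cell by imaging cytometry.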
S2 tox – cell viability loss in ATXN counter-screen. S2 cells (HEK-293 line with an ATXN2-luciferase reporter) viability, CellTiter-Fluor protease fluorescence, 24 h. Potency, µM (top dose mostly 56.7 µM), most hits filed as cytotoxic. actives 0.49% (n = 400,000); note: nearly all actives have a fitted effect of over 40% in size
HepG2 tox – HepG2 cytotoxicity, counter-screen for TGF-b inhibitors; Potency, µM (top dose mostly 46.1 µM), usual class: cytotoxic; actives 0.76% (n = 410,000); HepG2 CAGA-GFP viability, ATP luminescence, 18 h; AID 588856
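HepG2 CAGA-GFP cells (1000/well, DMEM with 1% FBS) received compound, then TGF-beta at 500 pg/mL final, and were incubated 18 hours at 37 degrees C. Viability was read by CellTiter-Glo luminescence. Media-only wells were set as complete cell-killing and DMSO as no toxicity.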
Numbers stand for hits; - = inactive; ? = inconclusive; . = no result shown; [ ] = dose if it differs, or a comment. A selection: hits, their analogues and other compounds. The true share with any hit is near 3.8%. Calls come from the whole dose curve; as a rule, active = well fitted curve in the direction sought with a large enough effect; inconclusive = small, poorly fitted or top-dose-only effect, or another doubt; inactive = no such curve, though single readings can be large; an effect the other way counts as inactive or inconclusive.

SMILES | ATXN2 expr inh | HT1080 IDH1KD tx | HT1080-NT tox | TGFb inhibitor | S2 tox | HepG2 tox
O=C(CNC(=S)N(Cc1ccccc1)Cc1ccccc1F)NCCc1ccc(Cl)cc1 | - | 16µM | 16µM | ? | - | -
O=C(CCN(CCO)Cc1ccccc1)Nc1ccc(Br)cc1 | - | ? | ? | - | - | -
CCSc1ncc(Cl)c(C(=O)N2CCN(c3ccc(OC)cc3)CC2)n1 | - | . | . | - | - | -
OC[C@]1(O)OC[C@@H](O)[C@H](O)[C@@H]1O | - | . | . | . | - | .
Cc1cc(N)c2cc(NC(=O)/C=C/c3ccccc3Cl)ccc2n1 | . | ? | ? | 7.1µM | 8.9µM | 7.1µM
COc1ccc(C(=O)CN2C(=O)c3ccccc3S2(=O)=O)cc1 | 0.5µM | - | - | - | - | -
Cc1ccc(N(CC(=O)N2CCN(c3cc(Cl)ccc3C)CC2)S(=O)(=O)c2c(C)noc2C)cc1 | - | . | . | ? | - | -
CCOc1ccc(NC(=O)c2c(C)oc3nc(C)nc(N4CCOCC4)c23)cc1 | . | . | . | - | . | -
Cc1ccc(S(=O)(=O)N2CCCCC2)cc1NC(=O)Cn1ncc(Cl)c(Cl)c1=O | ? | 15µM | 21µM | ? | ? | -
c1ccc(-c2cc(-c3nnc4n3N=C(c3ccc5ccccc5c3)CS4)[nH]n2)cc1 | ? | 18µM | ? | ? | ? | -
COc1cc(C2C(=O)N(C3CCCCC3)CC(=O)N2CCC2=CCCCC2)ccc1OC(C)C (stereo not drawn) | . | . | . | - | . | -
CCC1N=C(SC)NC(C)=C1C(=O)c1ccccc1 (stereo not drawn) | . | - | - | - | - | -
Cc1ccccc1Nc1c(-c2ccccn2)nc2ccccn12 | . | ? | ? | ? | ? | -
COc1ccc(-c2csc3ncnc(N4CCN(C(=O)c5ccco5)CC4)c23)cc1 | ? | - | - | ? | ? | -
O=C(NCC1OCCc2ccccc21)c1ccc(NC(=O)c2ccc(Cl)cc2)cc1 (stereo not drawn) | ? | ? | 21µM | ? | ? | -
CC(C)OCCCNC(=O)Cc1ccc(NC(=O)N2CCCCc3ccccc32)cc1 | - | . | . | - | - | -
CN1c2ccccc2N(C)C1c1ccc2c(c1)OCO2 | - | ? | - | - | - | -
C#CCOCCOCCOCCNc1nc(N2CCN(C(=O)CCCCCCCCCCNC(=O)[C@H](CCCCN)n3cc(CCCC(=O)O)nn3)CC2)nc(N2CCN(C(=O)CCCCCCCCCCNC(=O)[C@H](CCCN=C(N)N)n3cc(C[C@@H](C)CC)nn3)CC2)n1 | ? | - | - | ? | 28µM | -
COc1ccc(O)c(/C=N/NC(=O)c2cccc(N3CCCC3=O)c2)c1 | ? | ? | ? | - | - | -
CC(C)(C)CC(C)(C)N=C1Nc2cc(Cl)c(Cl)cc2NC12C[C@H]1CCC(=O)N3CC[C@@H](C2)[C@@H]13 (stereo partly drawn) | ? | - | - | 11µM | . | 13µM
COc1cc(O)c2c(c1)C1OC1C[C@H](O)[C@H](O)C(=O)C=CC[C@H](C)OC2=O (stereo partly drawn) | 6.85µM | . | . | . | . | .
COc1ccccc1NC(=O)/C=C\c1ccco1 | - | - | - | - | - | -
Nc1ccc(-n2c(N)c(C(=O)NCc3ccc4c(c3)OCO4)c3nc4ccccc4nc32)cc1 | ? | - | - | - | - | -
NC(=O)NC(Cc1ccccc1)C(=O)NCC1(N2CCCCC2)CCCCC1 (stereo not drawn) | - | - | - | - | - | 3.55µM
CCN(c1ccccc1)S(=O)(=O)c1cc(C(=O)Nc2ccc(F)c(F)c2)ccc1F | ? | ? | 15µM | 11µM | ? | -
SMILES | ATXN2 expr inh | HT1080 IDH1KD tx | HT1080-NT tox | TGFb inhibitor | S2 tox | HepG2 tox
COc1cccc(CNC(=O)c2c(OC)cc(=O)n3c2CCN(C(=O)c2ccc(C)cc2C)CC3)c1 | . | . | . | . | - | .
Cc1cccc(N=N/C(=C\O)C(=O)c2ccc(Br)cc2)c1 | - | ? | ? | 10µM | . | -
O=C(CC1C(=O)NCCN1C(=O)Nc1ccccc1)Nc1cc(Cl)cc(Cl)c1 (stereo not drawn) | - | 26µM | 16µM | ? | - | -
NC(=O)c1ccccc1N=Cc1ccccn1 | . | - | - | - | . | -
CCN1CCCC1CNC(=O)c1cnn(-c2nccc(-c3ccccc3OC)n2)c1-c1ccco1 (stereo not drawn) | . | . | . | . | - | .
CN[C@@H]1[C@@H](O[C@H]2O[C@H](CO)[C@@H](N)[C@H](O)[C@H]2O)O[C@H]2C[C@@H](N)[C@@H](O[C@H]3[C@H](O)[C@@H](O)[C@H](N)C[C@@H]3N)O[C@@H]2[C@@H]1O | . | . | . | . | - | .
O=C(CC1NCCNC1=O)Nc1ccc(F)c(Cl)c1 (stereo not drawn) | - | . | . | ? | - | -
C=C(CCC(=O)c1ccccc1)C(=O)c1ccccc1 | ? | ? | 25.9µM | - | ? | 10µM
c1ccc(COc2cccc(-c3cc4nc(NCCCn5ccnc5)ccn4n3)c2)cc1 | ? | 23.1µM | 16.4µM | ? | ? | -
Oc1ccc(F)c2cccnc12 | - | - | ? | ? | - | -
CC(O)(c1ccc(F)c(F)c1)c1nc(-c2ccc3ccccc3c2)cs1 (stereo not drawn) | - | ? | ? | ? | - | -
O=C(c1c(F)cccc1F)N(Cc1ccccn1)C1CC1 | - | - | - | 13µM | - | -
Cc1ccccc1C(=O)Nc1ccc(C(=O)N/N=C/c2ccc(O)cc2)cc1 | - | ? | 8.2µM | - | - | -
CC(C)(C)CC(C)(C)N=C1Nc2ccccc2NC12C[C@H]1CCC(=O)N3CC[C@@H](C2)[C@@H]13 (stereo partly drawn) | - | - | - | ? | ? | -
COc1ccc(CC(N)c2csc(NC(=O)Nc3ccccc3-c3ccccc3)n2)cc1 (stereo not drawn) | ? | - | 15µM | ? | . | 16µM
CC(=O)OC1[C@H](Oc2c(O)c(C)c3c4c2[C@@H](C)CC[C@@H]4[C@@H](C)C[C@@H]3C=C(C)C)OC[C@@H](O)[C@@H]1O (stereo partly drawn) | - | - | - | 11µM | - | -
Cc1cccnc1NC(=S)NC(=O)c1cccs1 | - | 7.1µM | 6.3µM | ? | - | -
O=C(COCc1cc(-c2ccc3c(c2)OCO3)on1)Nc1cccc(O)c1 | . | . | . | - | . | -
COc1ccc(CN(C(=O)/C=C/C(=O)c2ccc(OC)cc2O)C(C(=O)NC2CCCCC2)c2ccncc2)cc1 (stereo not drawn) | - | - | - | ? | ? | -
CCN(CC)c1ccc(N=Nc2nn(C)c(C)c2[N+](=O)[O-])cc1 | - | - | - | - | 12.6µM | -
Cc1nc(N)sc1-c1ccnc(Nc2ccc(N3CCOCC3)cc2)n1 | 10.9µM | . | . | . | . | .
Oc1oc(-c2ccccc2)nc1C=Nc1ccccc1 | - | - | - | ? | - | -
O=C(NCC(c1cccnc1)N1CCc2ccccc21)c1ccc(F)cc1 (stereo not drawn) | . | . | . | ? | . | -
Cc1c(C(=O)OC2CCCCC2)[nH]c2c1C(=O)CC(c1ccccc1Cl)C2 (stereo not drawn) | - | . | . | - | ? | -
C[C@H]1[C@H](C)CC[C@]2(C(=O)O)CC[C@]3(C)C(=CC[C@@H]4[C@@]5(C)C[C@@H](O)[C@H](O)C(C)(C)[C@@H]5CC[C@]43C)[C@H]12 | - | - | - | ? | ? | -
N#CC1=C(SCC(=O)c2ccc(Br)cc2)NC2=C(C(=O)CCC2)C1c1ccco1 (stereo not drawn) | - | 10µM | 13µM | - | - | -
COc1ccccc1C(=O)N[C@@H]1c2ccccc2C2(CCN(Cc3cnn(C)c3C)CC2)[C@H]1O | . | . | . | . | - | .
COc1ccc(-c2nc3ccc(Cl)cn3c2NC2CCCCC2)cc1SC1CCCCC1 | - | - | - | ? | - | -

Screens: PubChem BioAssay, National Center for Advancing Translational Sciences (NCATS)
